Assay [1] has as its system Human papillomavirus type 1a protein E7 (residues 44-93). Briefly: HPV1a E7 fragment binders on microarrays, primary screen, biochemical, small-molecule microarray, residues 44-93, 635 nm fluorescence (AID 1108).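 Further: E7 fragment applied at 1 µg/mL in TBST for 1 h at 4 C; score combines spot fluorescence with its signal to noise ratio.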 As to conditions: small-molecule microarray binding, fluorescence 635 nm; higher = more signal.
A short description of assay [2]: modulators of HCV replicon luciferase signal, primary screen, HCV replication inhibitor project, Huh7 cells, luciferase reporter (AID 1109).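 Further: huh7 hepatoma cells harbouring a luciferase neomycin HCV replicon reporter; luciferase luminescence as measure of HCV replicon replication; test concentration not given here.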 Conditions: 48 h, higher = more signal. In general terms: In antiviral work, replicon cells carry a viral genome segment that copies itself.
The target in assay [3] is Left-right determination factor 2 (Homo sapiens) (UniProt O00292). As to the kind of experiment: LEFTY2 binders on small-molecule microarrays, primary screen, biochemical, small-molecule microarray, 635 nm fluorescence scan (AID 1110). Conditions: LEFTY2 binding, higher = more signal.
Assay [4] addresses Calmodulin-1 (Homo sapiens) (UniProt P0DP23). As to the kind of experiment: CALM1 binders on microarrays, EGTA buffer, profiling panel, biochemical, small-molecule microarray, Cy5-labelled CALM1 (AID 1111).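 Further: labelled calmodulin applied in Tris saline Tween buffer holding calcium plus EGTA and DTT.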 Conditions: Cy5-CALM1 binding fluorescence, higher = more signal.
Assay [5] shares this target. Briefly: calcium-bound CALM1 binders on microarrays, profiling panel, artefact control for SMM control-protein annotation, biochemical, small-molecule microarray, Cy5-labelled CALM1, plus calcium (AID 1112).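 Further: score merges spot fluorescence with signal to noise from triplicate slides.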 Conditions: Cy5-CALM1 binding fluorescence, higher = more signal.
Assay [6] in a line: small-molecule microarray binders of probe aWnt5a, primary screen, biochemical, biotinylated probe, 635/667 nm fluorescence (AID 1113).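 Further: score merges 667 nm fluorescence intensity with signal-to-noise per printed feature.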 As to conditions: higher = more signal.
A short description of assay [7]: small-molecule microarray binders of probe aShh, primary screen, biochemical, biotinylated probe, 635/667 nm fluorescence (AID 1114).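 Further: probe is biotin-labelled aShh protein from a stem cell growth factor screen; measures binding of labelled protein to compounds printed on the slide; score merges feature fluorescence at 667 nm with signal-to-noise.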 As to conditions: higher = more signal.
The nature of assay [8]: small-molecule microarray binders of probe aNog, primary screen, biochemical, biotinylated probe, 635/667 nm fluorescence (AID 1115).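 Further: probe is biotinylated aNog protein used at 0.15 µg/mL for 1 h at 4 C; z-score combines 667 nm fluorescence of each spot with its signal to noise.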 Conditions: higher = more signal.
The target in assay [9] is Torsin-1A-interacting protein 1 (Homo sapiens) (UniProt Q5JTV8). As to the kind of experiment: LAP1 binders from COS7 cell lysate, primary screen, small-molecule microarray, 635/667 nm fluorescence (AID 1116). Conditions: COS7-hLAP1 lysate binding, 635 nm fluorescence, higher = more signal.
Assay [10] addresses Alpha-bungarotoxin (Bungarus multicinctus) (UniProt P60615). As to the kind of experiment: alpha-bungarotoxin binders on microarray, profiling panel, artefact control for SMM control protein annotation, biochemical, small-molecule microarray, Alexa647 label, 635/667 nm fluorescence (AID 1117). As to conditions: alpha-BTX-A647 binding fluorescence, higher = more signal.

Sequence of Left-right determination factor 2 (Homo sapiens) (O00292 whole entry, looked up): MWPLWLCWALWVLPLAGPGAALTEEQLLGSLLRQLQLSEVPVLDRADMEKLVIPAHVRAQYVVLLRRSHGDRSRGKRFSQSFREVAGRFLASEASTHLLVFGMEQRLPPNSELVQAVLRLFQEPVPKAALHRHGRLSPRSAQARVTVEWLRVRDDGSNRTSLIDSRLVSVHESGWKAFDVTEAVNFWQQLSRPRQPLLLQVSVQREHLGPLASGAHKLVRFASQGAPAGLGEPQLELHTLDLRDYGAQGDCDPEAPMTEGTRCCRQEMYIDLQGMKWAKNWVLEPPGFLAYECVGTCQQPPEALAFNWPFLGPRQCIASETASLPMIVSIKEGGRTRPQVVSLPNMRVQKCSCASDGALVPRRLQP
Sequence of Torsin-1A-interacting protein 1 (Homo sapiens) (Q5JTV8 whole entry, looked up): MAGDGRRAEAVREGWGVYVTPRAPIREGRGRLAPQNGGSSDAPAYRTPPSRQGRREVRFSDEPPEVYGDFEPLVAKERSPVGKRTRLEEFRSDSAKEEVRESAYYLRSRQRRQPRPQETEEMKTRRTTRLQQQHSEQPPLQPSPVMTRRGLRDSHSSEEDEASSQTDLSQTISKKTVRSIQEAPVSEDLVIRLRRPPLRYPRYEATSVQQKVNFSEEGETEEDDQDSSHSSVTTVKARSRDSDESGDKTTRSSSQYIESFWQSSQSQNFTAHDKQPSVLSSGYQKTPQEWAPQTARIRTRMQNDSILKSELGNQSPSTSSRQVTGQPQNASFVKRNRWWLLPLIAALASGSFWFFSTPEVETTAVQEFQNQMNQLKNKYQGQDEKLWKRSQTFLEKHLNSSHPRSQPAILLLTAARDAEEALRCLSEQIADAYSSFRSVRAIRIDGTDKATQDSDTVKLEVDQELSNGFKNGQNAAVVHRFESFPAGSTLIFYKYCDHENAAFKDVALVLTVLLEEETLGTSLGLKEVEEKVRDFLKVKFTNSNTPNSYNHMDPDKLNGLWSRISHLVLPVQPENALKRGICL
Sequence of Alpha-bungarotoxin (Bungarus multicinctus) (P60615 whole entry, looked up): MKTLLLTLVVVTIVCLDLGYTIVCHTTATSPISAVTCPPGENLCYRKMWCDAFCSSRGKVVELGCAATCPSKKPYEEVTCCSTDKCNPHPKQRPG

`CCCCN1CC=CC23O[C@@H]4C=CCCOC(=O)C4[C@H]2C(=O)N(CCCCCCO)[C@@H]3C1=O` (stereo not given in full): the composite z-score in assay [1] was 0.748; in assay [3], -1.11; in assay [4], -0.235; in assay [5] it was -0.0631; in assay [6] it was -0.274; in assay [7], -0.117. Besides, the composite z-score is -0.413 in assay [8], 0.999 in assay [9] and -0.324 in assay [10]. The z-score in assay [2] is -0.485.
As for `COc1ccc(C#Cc2ccc3c(c2)[C@]2(C(=O)N3)[C@H](c3ccccc3OCCO)N3[C@H](c4ccccc4)[C@H](c4ccccc4)OC(=O)[C@H]3[C@@H]2C(=O)Nc2nc3ccccc3s2)cc1`, the composite z-score is 1.35 in assay [1]; 0.464 in assay [3]; 0.844 in assay [4]; -0.104 in [5]; -0.128 in assay [6]; -0.0556 in [7]. In addition, the composite z-score in assay [8] was 1.76; in [9] it was 0.307; in [10], 1.62. Further, the z-score in assay [2] was -2.83.
On to `[N-]=[N+]=NCc1ccccc1C[C@]1(C(=O)N2CCCCC2)N=C(c2ccc(OCCCO)cc2)O[C@H]1c1ccccc1N=[N+]=[N-]`, for which the composite z-score stood at 1.41 in assay [1]; 0.0928 in assay [3]; 1.43 in assay [4]; 0.587 in assay [5]; 0.171 in [6]; 0.417 in assay [7]. Also, the composite z-score in [8] turned out to be 1.03; in assay [9], 1.85; in assay [10], 1.45. Further, in assay [2], the z-score was -2.92.
For `CCOC(=O)C1=CC[C@@H](c2ccccc2)N(S(=O)(=O)c2ccc(C)cc2)[C@H]1c1ccccc1C`, the composite z-score in assay [1] was 1.18; in assay [3], 0.104; in assay [4], 0.232; in assay [5] it was 0.296; in assay [6] it was -0.0512; in [7], 0.294. The composite z-score in assay [8] was -0.0496; in assay [9], 0.336; in assay [10] it was -0.0244. In addition, in assay [2], the z-score is -1.6.
As for `COc1cc(Br)cc(C(O)C2C=CC3C(=O)N(C)C(=O)C3N2N2CCCCC2)c1OC` (stereo not given), the composite z-score in [1] was 0.207; in [3], -1.31; in [4], -0.104; in assay [5], 0.315; in assay [6] it was -0.0735; in assay [7], 0.304. Besides, the composite z-score in [8] was 0.69; in assay [9] it was 1.09; in assay [10], -0.251. In [2], this compound returned a z-score of -0.0024.
For `NC(=O)NCC#Cc1ccc2c(c1)[C@]1(C(=O)N2)[C@H](C(N)=O)[C@H]2C(=O)O[C@H](c3ccccc3)[C@H](c3ccccc3)N2[C@@H]1c1ccc(O)cc1`, the composite z-score in [1] was 0.502; in [3] it was -1.13; in assay [4] it was 0.721; in assay [5], 0.562; in assay [6] it was 0.726; in assay [7] it was 0.42. For the same compound, the composite z-score in assay [8] worked out at 2.39; in assay [9], 3.44; in assay [10], 2.12. The same compound came in with a z-score in assay [2] of 0.408.
As for `C=C(C)[C@@H]1CC=C(C(O)C2C=CC3C(=O)N(c4ccccc4)C(=O)C3N2Nc2ccccc2)CC1` (stereo not given in full), the composite z-score in [1] was determined as 0.478; in [3], 0.261; in [4] it was 2.06; in assay [5], 0.103; in [6] it was 0.212; in assay [7], 0.642. In addition, the figures for the composite z-score in [8], in assay [9] and in assay [10] were 1.95, 1.79 and 2.62, respectively. Further, the z-score in [2] was -1.38.
In the case of `C=CCC(OC(C)=O)[C@@H]1[C@@H](N(Cc2cc3ccccc3o2)C(=O)c2cccc3ccccc23)c2cc(OCCCO)ccc2N1C(=O)c1ccc(-c2ccccc2)cc1` (stereo not given in full), the composite z-score is -0.0367 in assay [1]; -0.126 in [3]; 0.132 in assay [4]; 0.908 in assay [5]; 0.0368 in assay [6]; -0.0553 in [7]. Moreover, the composite z-score was -0.219 in assay [8], 0.235 in [9] and 0.359 in [10]. In assay [2], this compound returned a z-score of 0.0372.
Turning to `C=C(CCCC)/C(=C/C[C@H](OC(=O)c1ccncc1)c1ccccc1OCCO)c1cnc2ccccc2c1`, the composite z-score in assay [1] was 1.13; in assay [3] it was 0.274; in assay [4], 0.154; in [5] it was -0.666; in assay [6], -0.096; in assay [7], -0.0977. Moreover, the composite z-score is -0.0428 in [8], 0.634 in assay [9] and 0.527 in [10]. For the same compound, the z-score in [2] was -2.82.
Turning to `CCCCCN1CC=CC23O[C@@H]4C=CCCOC(=O)C4[C@H]2C(=O)N(CCCCCO)[C@@H]3C1=O` (stereo not given in full), the composite z-score in [1] was -0.168; in [3] it was -0.368; in assay [4] it was -0.339; in [5], -0.578; in [6] it was -0.096; in [7], -0.243. Besides, the values for the composite z-score in assay [8], in assay [9] and in assay [10] were -0.178, 0.884 and -0.99, respectively. Besides, the z-score in [2] is -0.605.
As for `CC(=O)NCCCC[C@@H]1NC(=O)[C@H]2C[C@@H](C(=O)NCCCCCCNC(=O)CS)[C@@H](c3ccc(O)cc3)N2C1=O`, the composite z-score is 1.06 in [1]; -0.747 in [3]; 0.362 in assay [4]; -0.295 in assay [5]; -0.124 in [6]; 0.131 in [7]. Besides, the composite z-score was found to be 0.0933 in assay [8], 0.284 in assay [9] and 1.33 in [10]. Also, the z-score in assay [2] is -0.532.

(Values after PubChem BioAssay.)
